In PubChem BioAssay (NCI):
The panel holds about 83,000 compounds, 20% with a hit somewhere; the sample as a whole holds those more often.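 A percent growth of 40 corresponds to 60% growth inhibition; 0 means no net growth; -100 means all cells died. Active threshold: below 10.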 A number with no mark means an inactive call. Active and inactive are the calls of the source.

The molecules below were run on MDA-MB-435 melanoma (assay: NCI-60 one-dose screen, 48 h (100 = growth as untreated, 0 = no growth, -100 = all killed)). Details: 10 µM unless noted.

Row | SMILES | growth
1 | O=c1oc2ccc(Cl)cc2c(=O)n1-c1ccc(Cl)cc1F | -5.48% (active)
2 | O=C(CCc1nnc2sc(Cc3ccccc3Cl)nn12)c1nc2ncccc2[nH]1 | 102%
3 | O=c1oc2ccc(I)cc2c(=O)n1-c1ccc(I)cc1F | -4.7% (active)
4 | O=C(NCc1ccccc1)C1CN(c2ccc(Cl)cc2)N(c2ccc(Cl)cc2)C1=O (stereo not drawn) | 3.28% (active)
5 | O=c1oc2ccc(-c3ccc(F)cc3F)cc2c(=O)n1-c1cccc(C(F)(F)F)c1 | 5.25% (active)
6 | Nc1nc(-c2cnccn2)nn1-c1nc2ccccc2s1 | 103%
7 | O=C(c1ccccc1)N(C(=S)NCCc1ccc(Cl)cc1)c1ccc(Cl)cc1 | 37.9%
8 | O=C(COc1cc(O)c2c(=O)cc(-c3ccccc3)oc2c1)Nc1ccccc1 | 95.3%
9 | O=C(Nc1ccc(I)cc1F)c1cc(Cl)ccc1O | -2.93% (active)
10 | O=c1oc2ccc(F)cc2c(=O)n1-c1ccc(I)cc1F | -1.4% (active)
11 | O=C(Nc1ccc(I)cc1F)c1cc(Br)ccc1O | -3.54% (active)
12 | CSc1nc2c(c(=O)[nH]1)N=C1c3ccccc3C(=O)C1C(c1ccc(F)cc1)N2 (stereo not drawn) | -2.38% (active)
13 | O=C(Nc1ccc(F)cc1F)c1cc(I)ccc1O | 5.35% (active)
14 | O=C(Nc1ccc(Br)cc1F)c1cc(Cl)ccc1O | -13.9% (active)
15 | Cn1nc(C(C)(C)C)cc1NC(=O)Cc1ccc(/C=C2\C(=O)Nc3ccccc32)cc1 | 56%
16 | CN(CCc1ccccc1)C(=S)N(C(=O)c1ccc([N+](=O)[O-])cc1)c1ccc(Cl)cc1 | 85.9%
17 | O=C(c1ccccc1)N(C(=S)NCCc1ccc(Cl)cc1)c1ccccc1 | 84%
18 | O=C(Nc1ccc(F)cc1F)c1cc(Br)ccc1O | 0.167% (active)
19 | CC[C@]1(O)C[C@@H]2CN(CCc3c([nH]c4ccccc34)[C@@](C(=O)OC)(c3cc4c(cc3OC)N(C)[C@H]3[C@@](O)(C(=O)OC)[C@H](OC(=O)CCCBr)[C@]5(CC)C=CCN6CC[C@]43[C@@H]65)C2)C1 | -36% (active)
20 | O=c1oc2ccc(Cl)cc2c(=O)n1-c1ccc(F)cc1F | 3.09% (active)

Row | SMILES | growth
21 | Fc1cccc(COc2ccc(Nc3ncnc4onc(-c5ccccc5)c34)cc2)c1 | -54.7% (active)
22 | O=C(Nc1ccc(F)cc1F)c1cc(Cl)ccc1O | 4.56% (active)
23 | O=C(CCc1nnc2sc(-c3ccc(Cl)cc3Cl)nn12)c1nc2ncccc2[nH]1 | -31.2% (active)
24 | COc1ccc(C2=C(c3cccc(OC)c3)C(=O)c3ccc(C)nc3C2=O)cc1 | 32.2%
25 | COc1cc(/C=C2\Oc3cc(OCCCN4CCCC4)ccc3C2=O)cc(OC)c1 | 78.9%
26 | Nc1ccn(C2O[C@H](CO)[C@@H](O)[C@H]2O)c(=O)n1 (stereo partly drawn) | 88.8%
27 | COc1cc2nc(-c3cnc(N(C)C)nc3)nc(NC3CCN(Cc4ccccc4)CC3)c2cc1OC | -83.6% (active)
28 | O=c1oc2ccc(I)cc2c(=O)n1-c1ccc(F)cc1F | 1.74% (active)
29 | C1=CC2(C=C1)OC21CCC2(C=CC3(C2)OC3C2CCCCC2)CC1 (stereo not drawn) | 97.4%
30 | COc1ccc2[nH]c(O)c(N=NC(=O)c3oc4ccccc4c3C)c2c1 | 28.9%
31 | CCOc1ccc(-c2nonc2NC(=O)c2cccc(C)c2)cc1OCC | 51.7%
32 | Cc1cccc2c(=O)c3c(sc12)c(NCCN)nc1ccccc13 | -93.9% (active)
33 | COc1ccc(Cn2c(Br)c3c(c2Br)-c2nc(NC(=O)c4ccc(OC)cc4)sc2CC3)cc1 | 61.8%
34 | O=C(Nc1ccc(Br)cc1F)c1cc(I)ccc1O | 4.78% (active)
35 | Cc1ccc2[nH]c(=O)cc(-n3nncc3Cn3c4ccccc4c4ccccc43)c2c1 | 100%
36 | COc1ccc(-c2cn[nH]c2-c2ccc(OC)c(O)c2)cc1 | 3.35% (active)
37 | O=C(CCc1nnc2sc(COc3ccccc3)nn12)c1nc2ncccc2[nH]1 | 101%
38 | CCOC(=O)c1c2c(c(C)n1Cc1ccc(OC)cc1)-c1oncc1CC2 | 120%
39 | Cc1nc(Nc2ccccn2)sc1C(=O)/C=C/c1ccc(Cl)cc1 | -28.8% (active)

What follows are molecules tested on SW-620 colon in the same assay as above. Details: 10 µM unless noted.

Row | SMILES | growth
40 | O=c1oc2ccc(Cl)cc2c(=O)n1-c1ccc(Cl)cc1F | 9.15% (active)
41 | O=C(CCc1nnc2sc(Cc3ccccc3Cl)nn12)c1nc2ncccc2[nH]1 | 88.4%
42 | O=c1oc2ccc(I)cc2c(=O)n1-c1ccc(I)cc1F | 8.02% (active)
43 | O=C(NCc1ccccc1)C1CN(c2ccc(Cl)cc2)N(c2ccc(Cl)cc2)C1=O (stereo not drawn) | 60.8%
44 | O=c1oc2ccc(-c3ccc(F)cc3F)cc2c(=O)n1-c1cccc(C(F)(F)F)c1 | 12.6%
45 | Nc1nc(-c2cnccn2)nn1-c1nc2ccccc2s1 | 105%
46 | O=C(c1ccccc1)N(C(=S)NCCc1ccc(Cl)cc1)c1ccc(Cl)cc1 | 62.8%
47 | O=C(COc1cc(O)c2c(=O)cc(-c3ccccc3)oc2c1)Nc1ccccc1 | 87.5%
48 | O=C(Nc1ccc(I)cc1F)c1cc(Cl)ccc1O | 8.71% (active)
49 | O=c1oc2ccc(F)cc2c(=O)n1-c1ccc(I)cc1F | 11%
50 | O=C(Nc1ccc(I)cc1F)c1cc(Br)ccc1O | 7.36% (active)
51 | CSc1nc2c(c(=O)[nH]1)N=C1c3ccccc3C(=O)C1C(c1ccc(F)cc1)N2 (stereo not drawn) | 54.5%
52 | O=C(Nc1ccc(F)cc1F)c1cc(I)ccc1O | 14.5%
53 | O=C(Nc1ccc(Br)cc1F)c1cc(Cl)ccc1O | 11.7%
54 | Cn1nc(C(C)(C)C)cc1NC(=O)Cc1ccc(/C=C2\C(=O)Nc3ccccc32)cc1 | 76.8%
55 | CN(CCc1ccccc1)C(=S)N(C(=O)c1ccc([N+](=O)[O-])cc1)c1ccc(Cl)cc1 | 75.3%
56 | O=C(c1ccccc1)N(C(=S)NCCc1ccc(Cl)cc1)c1ccccc1 | 76.9%
57 | O=C(Nc1ccc(F)cc1F)c1cc(Br)ccc1O | 13.1%
58 | CC[C@]1(O)C[C@@H]2CN(CCc3c([nH]c4ccccc34)[C@@](C(=O)OC)(c3cc4c(cc3OC)N(C)[C@H]3[C@@](O)(C(=O)OC)[C@H](OC(=O)CCCBr)[C@]5(CC)C=CCN6CC[C@]43[C@@H]65)C2)C1 | 22.4%
59 | O=c1oc2ccc(Cl)cc2c(=O)n1-c1ccc(F)cc1F | 15.6%

Row | SMILES | growth
60 | Fc1cccc(COc2ccc(Nc3ncnc4onc(-c5ccccc5)c34)cc2)c1 | 19.8%
61 | O=C(Nc1ccc(F)cc1F)c1cc(Cl)ccc1O | 14.5%
62 | O=C(CCc1nnc2sc(-c3ccc(Cl)cc3Cl)nn12)c1nc2ncccc2[nH]1 | -30.4% (active)
63 | COc1ccc(C2=C(c3cccc(OC)c3)C(=O)c3ccc(C)nc3C2=O)cc1 | 23.6%
64 | COc1cc(/C=C2\Oc3cc(OCCCN4CCCC4)ccc3C2=O)cc(OC)c1 | 5.52% (active)
65 | Nc1ccn(C2O[C@H](CO)[C@@H](O)[C@H]2O)c(=O)n1 (stereo partly drawn) | 72.7%
66 | COc1cc2nc(-c3cnc(N(C)C)nc3)nc(NC3CCN(Cc4ccccc4)CC3)c2cc1OC | -56.3% (active)
67 | O=c1oc2ccc(I)cc2c(=O)n1-c1ccc(F)cc1F | 19.7%
68 | C1=CC2(C=C1)OC21CCC2(C=CC3(C2)OC3C2CCCCC2)CC1 (stereo not drawn) | 109%
69 | COc1ccc2[nH]c(O)c(N=NC(=O)c3oc4ccccc4c3C)c2c1 | 35.1%
70 | CCOc1ccc(-c2nonc2NC(=O)c2cccc(C)c2)cc1OCC | 61.8%
71 | Cc1cccc2c(=O)c3c(sc12)c(NCCN)nc1ccccc13 | -77.6% (active)
72 | COc1ccc(Cn2c(Br)c3c(c2Br)-c2nc(NC(=O)c4ccc(OC)cc4)sc2CC3)cc1 | 84%
73 | O=C(Nc1ccc(Br)cc1F)c1cc(I)ccc1O | 14.1%
74 | Cc1ccc2[nH]c(=O)cc(-n3nncc3Cn3c4ccccc4c4ccccc43)c2c1 | 97.9%
75 | COc1ccc(-c2cn[nH]c2-c2ccc(OC)c(O)c2)cc1 | 38%
76 | O=C(CCc1nnc2sc(COc3ccccc3)nn12)c1nc2ncccc2[nH]1 | 85.8%
77 | CCOC(=O)c1c2c(c(C)n1Cc1ccc(OC)cc1)-c1oncc1CC2 | 96.4%
78 | Cc1nc(Nc2ccccn2)sc1C(=O)/C=C/c1ccc(Cl)cc1 | 25.2%
